Our source for the inhibition values is PubChem BioAssay.

Structures are written as SMILES. Values without a mark were called inactive. No rule for the calls is given here.

The target of the assay is Pantothenate synthetase (Mycobacterium tuberculosis (strain ATCC 25618 / H37Rv)) (UniProt P9WIL5). As to the kind of experiment: Coupled enzyme confirmation of inhibitors against recombinant Mtb PanC (AID 375).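 Also: 0% = full reaction with vehicle and 100% = no enzyme background.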 Conditions: coupled enzyme assay; at 10 µM, hits give high values.
Sequence of Pantothenate synthetase (Mycobacterium tuberculosis (strain ATCC 25618 / H37Rv)) (P9WIL5 whole entry, looked up): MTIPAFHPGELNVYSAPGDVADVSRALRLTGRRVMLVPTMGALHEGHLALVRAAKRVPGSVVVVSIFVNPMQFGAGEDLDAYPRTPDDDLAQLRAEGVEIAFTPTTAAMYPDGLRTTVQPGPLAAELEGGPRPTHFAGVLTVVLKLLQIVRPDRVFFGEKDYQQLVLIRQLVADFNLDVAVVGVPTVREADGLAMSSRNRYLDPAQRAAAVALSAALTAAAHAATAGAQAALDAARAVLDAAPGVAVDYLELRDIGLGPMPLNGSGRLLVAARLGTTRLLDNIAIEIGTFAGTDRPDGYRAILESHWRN
The term inhibition denotes the percentage by which the read-out fell short of the control. With `O=C(c1cnn2c(C(F)F)cc(-c3ccccc3)nc12)N1CCN2CCCC2C1` (stereo not given), the inhibition is 0%.

As to `COc1ccc(S(=O)(=O)NCc2ccco2)cc1-c1nnc2c3ccccc3c(C)nn12`, the inhibition is 8%.

On to `Cc1ccc2c(c1)sc1ncc(NC(=O)c3ccccc3)c(=O)n12`, for which the inhibition was 2%.

As to `CC(=O)Nc1cc(NC(C)=O)cc(C(=O)OCC(=O)N2CC(C)OC(C)C2)c1` (stereo not given), the inhibition was 2%.

On to `c1ccc2c(c1)CC(N1CCCCC1)c1ccccc1N2` (stereo not given), for which the inhibition is 0%.

For `Cc1ccc(-c2noc(COc3ccccc3C)n2)cc1`, the inhibition was 0%.

In the case of `Cc1ccc(-n2ncc3c(Nc4c(C)n(C)n(-c5ccccc5)c4=O)ncnc32)c(C)c1`, the inhibition is 10%.

With `CC1(C)Cc2ccccc2C(N)=C1C#N`, the inhibition is 5%.

As to `CCN1CCCC1CNCc1ccc(Cl)cc1Cl` (stereo not given), the inhibition is 0%.

As to `CCN(CC(=O)Nc1ccc2c(c1)OCCO2)Cc1cc(=O)oc2cc(C)c(C)cc12`, the inhibition was 0%.

As to `O=S(=O)(c1ccccc1)N1CCN(C2CCCCCCC2)CC1`, the inhibition was 8%.

Regarding `CCOC(=O)c1ccc(CNC(=O)C(Cc2c[nH]c3ccccc23)NC(C)=O)o1` (stereo not given), the inhibition was 3%.

Consider `Cc1nc2sccn2c(=O)c1CCN1CCC(=C(c2ccccc2)c2ccc(F)cc2)CC1`, for which the inhibition was 3%.

`CCCCNC(=O)c1cc(-c2ccc(F)cc2)on1`: the inhibition is 6%.

Consider `Cn1c(CN2CCCCC2)nc2cc(NC(=O)c3ccccc3)ccc21`, for which the inhibition was 0%.

For the molecule `O=C(Nc1ccc(O)cc1)C1CCCN1S(=O)(=O)c1ccc(F)cc1` (stereo not given), the inhibition is 0%.

Turning to `CCOc1ccccc1-n1nnnc1SCC(=O)Nc1cc2oc3ccccc3c2cc1OC`, the inhibition is 0%.

On to `COc1cc2c(cc1OC)CN(C(=O)CSc1nc3[nH]ncc3c(=O)n1-c1ccccc1)CC2`, for which the inhibition was 2%.

In the case of `COc1ccccc1Cn1c(-c2ccco2)nc2nc3ccccc3nc21`, the inhibition is 0%.

With `O=C(Oc1ccc2ccc(OC(=O)N3CCOCC3)cc2c1)N1CCOCC1`, the inhibition was 0%.

Regarding `Cc1ccc(-c2nnc3c4ccccc4c(C)nn23)cc1S(=O)(=O)N1CCN(C)CC1`, the inhibition was 1%.

Consider `CCOC(=O)c1nnn(CC(=O)Nc2cccc(F)c2)c1C(=O)OCC`, for which the inhibition was 3%.

Regarding `O=C1CCCC2=C1C(c1cccc(Br)c1)n1nc(-c3ccco3)nc1N2` (stereo not given), the inhibition was 0%.

On to `Cc1ccc(NC2=NCC(=O)N2c2ccc3c(c2)OCCO3)c(C)c1`, for which the inhibition is 7%.

Turning to `Cc1nn(C(=O)c2ccccc2)c2c1C(=O)CC(C)(C)C2`, the inhibition is 0%.

For the molecule `CCN(C1CCCCC1)S(=O)(=O)c1ccc(S(=O)(=O)N2CCN(CCC#N)CC2)cc1`, the inhibition was 0%.

As to `O=c1oc2ccccc2c(N2CCCCC2)c1CN1CCCCC1`, the inhibition is 0%.

In the case of `CCOc1cccc(-n2nnnc2-c2ccc(OC)cc2)c1`, the inhibition was 9%.

Consider `CC(C)OC(=O)C(C)(C)Oc1ccc(C(=O)c2ccc(Cl)cc2)cc1`, for which the inhibition is 0%.

As to `C=CCn1c(SCC(=O)NCC2CCCO2)nnc1C1CCCCC1` (stereo not given), the inhibition was 8%.

For `CC(=O)Nc1c(I)c(NC(C)=O)c(I)c(C(=O)O)c1I`, the inhibition is 1%.

In the case of `CCOC(=O)c1[nH]c2ccccc2c1NC(=O)CCN1CCN(C(=O)OCC)CC1`, the inhibition is 0%.

As to `C=CCSc1nnc2n(CCc3ccccc3)c(=O)c3c4c(sc3n12)COC(C)(C)C4`, the inhibition is 0%.

Turning to `Cc1cccc(-n2c(O)c(C=Nc3ccccc3N)c(=O)[nH]c2=O)c1`, the inhibition was 0%.

Regarding `O=c1c2ccccc2c(C=Nc2ccc(Cl)cn2)c(O)n1-c1cc(Cl)ccc1N1CCOCC1`, the inhibition is 4%.

For `Cc1ccc(Cn2c(=O)c3ccccc3n3c(CCC(=O)O)nnc23)cc1`, the inhibition was 0%.

As to `CSc1cccc(NC(=O)C2CCCN2S(=O)(=O)c2ccc3c(c2)CCC(=O)N3)c1` (stereo not given), the inhibition is 0%.

On to `COC(=O)C(C)Oc1ccc2c3c(c(=O)oc2c1)CCCCC3` (stereo not given), for which the inhibition was 2%.

`CC(=O)c1cccc(NS(=O)(=O)c2ccc3c(c2)oc(=O)n3C)c1`: the inhibition was 0%.

As to `N#Cc1c(/N=C/c2ccco2)sc2c1CCC2`, the inhibition was 0%.
